Measured values taken from article PMC7862700, “An all-to-all approach to the identification of sequence-specific readers for epigenetic DNA modifications on cytosine”.

Legend:
Assay in all cases: DAPPL (digital affinity profiling via proximity ligation, sequencing); 10 mM Tris-HCl pH 7.5, 50 mM NaCl, 1 mM DTT, 4% glycerol, room temperature, 30 min; GST-TFs on glutathione beads, 16-mer random dsDNA library, 0.1% formaldehyde crosslink after washing; high values mean tight binding
FLI1 = molecular target: T1, FLI1 (Homo sapiens, UniProt Q01543 1-452); details: protein: recombinant; tags: N-terminal GST; dsDNA, one strand shown
T1 sequence: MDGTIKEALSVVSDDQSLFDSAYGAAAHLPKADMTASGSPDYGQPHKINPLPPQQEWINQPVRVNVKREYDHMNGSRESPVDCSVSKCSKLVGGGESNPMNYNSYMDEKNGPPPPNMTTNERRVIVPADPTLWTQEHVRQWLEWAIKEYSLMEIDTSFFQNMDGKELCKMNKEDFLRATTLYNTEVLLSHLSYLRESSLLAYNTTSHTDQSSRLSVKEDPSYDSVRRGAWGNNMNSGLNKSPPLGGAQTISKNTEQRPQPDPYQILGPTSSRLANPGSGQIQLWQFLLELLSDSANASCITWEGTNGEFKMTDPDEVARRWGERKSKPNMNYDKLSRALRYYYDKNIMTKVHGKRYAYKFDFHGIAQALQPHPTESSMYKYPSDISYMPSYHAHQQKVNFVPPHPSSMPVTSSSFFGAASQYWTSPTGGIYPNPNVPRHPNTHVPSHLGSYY
How it was run: (§1)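 The binding signal reported is, for every hexamer, its read frequency for a factor over its read frequency for the tag-only sample. Reads came from pools of yeast-expressed, GST-fused human transcription factors on glutathione beads, barcoded with DNA and mixed with that sample, which were incubated with 200 nmole of a random double-stranded 16-mer DNA library in Tris/NaCl/DTT/glycerol buffer at room temperature for 30 min. After washing, the pools were crosslinked with 0.1% formaldehyde, proximity-ligated with BsaI/T4 ligase for 1 h at 37 °C, PCR-amplified and sequenced on an Illumina NextSeq500.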

ELK1 = molecular target: T2, ELK1 (Homo sapiens, UniProt P19419 1-428); details: protein: recombinant; tags: N-terminal GST; dsDNA, one strand shown
T2 sequence: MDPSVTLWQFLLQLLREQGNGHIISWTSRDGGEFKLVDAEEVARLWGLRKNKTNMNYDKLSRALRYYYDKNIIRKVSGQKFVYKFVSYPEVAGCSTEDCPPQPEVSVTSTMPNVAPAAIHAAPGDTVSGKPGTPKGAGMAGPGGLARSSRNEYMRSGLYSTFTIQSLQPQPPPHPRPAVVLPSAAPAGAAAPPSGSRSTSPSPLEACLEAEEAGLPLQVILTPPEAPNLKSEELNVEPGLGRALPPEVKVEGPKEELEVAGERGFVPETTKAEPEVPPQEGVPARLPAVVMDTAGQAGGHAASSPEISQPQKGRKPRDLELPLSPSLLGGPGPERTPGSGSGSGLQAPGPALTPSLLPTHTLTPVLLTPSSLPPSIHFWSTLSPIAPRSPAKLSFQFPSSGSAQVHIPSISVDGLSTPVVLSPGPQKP
How it was run: as §1

GABPA = molecular target: T3, GABPA (Homo sapiens, UniProt Q06546 1-454); details: protein: recombinant; tags: N-terminal GST; dsDNA, one strand shown
T3 sequence: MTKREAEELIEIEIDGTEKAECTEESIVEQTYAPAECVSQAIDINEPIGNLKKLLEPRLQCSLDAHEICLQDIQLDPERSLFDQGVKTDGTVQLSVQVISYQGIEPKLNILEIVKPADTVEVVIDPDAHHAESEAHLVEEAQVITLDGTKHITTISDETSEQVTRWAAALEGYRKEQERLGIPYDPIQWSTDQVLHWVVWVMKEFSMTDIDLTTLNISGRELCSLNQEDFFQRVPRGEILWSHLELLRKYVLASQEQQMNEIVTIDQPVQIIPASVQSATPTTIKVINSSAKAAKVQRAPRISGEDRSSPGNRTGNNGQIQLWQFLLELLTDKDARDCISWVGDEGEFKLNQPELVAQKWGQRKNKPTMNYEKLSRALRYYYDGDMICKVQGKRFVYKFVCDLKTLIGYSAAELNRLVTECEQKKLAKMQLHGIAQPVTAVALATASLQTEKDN
How it was run: as §1

ERG = molecular target: T4, ERG (Homo sapiens, UniProt P11308 1-479); details: protein: recombinant; tags: N-terminal GST; dsDNA, one strand shown
T4 sequence: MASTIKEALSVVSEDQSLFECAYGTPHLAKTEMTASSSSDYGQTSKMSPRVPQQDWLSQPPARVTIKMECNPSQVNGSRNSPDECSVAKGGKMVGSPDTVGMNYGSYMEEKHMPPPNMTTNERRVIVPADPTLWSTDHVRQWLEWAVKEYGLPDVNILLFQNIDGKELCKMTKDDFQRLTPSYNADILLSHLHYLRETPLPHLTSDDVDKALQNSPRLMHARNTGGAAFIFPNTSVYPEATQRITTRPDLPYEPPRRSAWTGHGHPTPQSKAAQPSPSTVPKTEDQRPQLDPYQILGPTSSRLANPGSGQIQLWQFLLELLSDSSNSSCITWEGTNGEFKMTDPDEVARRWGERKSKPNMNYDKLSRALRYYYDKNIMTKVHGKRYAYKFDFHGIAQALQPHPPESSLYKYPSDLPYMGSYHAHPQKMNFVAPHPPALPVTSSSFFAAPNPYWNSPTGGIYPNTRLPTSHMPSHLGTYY
How it was run: as §1

ELF1 = ELF1 (Homo sapiens, UniProt P32519 1-619); details: protein: recombinant; tags: N-terminal GST; dsDNA, one strand shown
How it was run: as §1

EHF = molecular target: T5, EHF (Homo sapiens, UniProt Q9NZC4 1-300); details: protein: recombinant; tags: N-terminal GST; dsDNA, one strand shown
T5 sequence: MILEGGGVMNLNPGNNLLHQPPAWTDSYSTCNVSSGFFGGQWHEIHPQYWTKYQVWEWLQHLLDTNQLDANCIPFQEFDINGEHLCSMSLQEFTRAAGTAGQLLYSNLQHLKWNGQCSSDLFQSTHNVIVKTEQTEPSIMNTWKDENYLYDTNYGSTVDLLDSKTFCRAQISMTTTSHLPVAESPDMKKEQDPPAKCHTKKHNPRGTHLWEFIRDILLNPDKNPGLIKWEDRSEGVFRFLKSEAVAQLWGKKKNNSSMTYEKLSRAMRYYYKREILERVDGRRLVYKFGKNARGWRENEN
How it was run: as §1

SPI1 = SPI1 (Homo sapiens, UniProt P17947 1-270); details: protein: recombinant; tags: N-terminal GST; dsDNA, one strand shown
How it was run: as §1

SPIB = SPIB (Homo sapiens, UniProt Q01892 1-262); details: protein: recombinant; tags: N-terminal GST; dsDNA, one strand shown
How it was run: as §1

FEV = molecular target: T6, FEV (Homo sapiens, UniProt Q99581 1-238); details: protein: recombinant; tags: N-terminal GST; dsDNA, one strand shown
T6 sequence: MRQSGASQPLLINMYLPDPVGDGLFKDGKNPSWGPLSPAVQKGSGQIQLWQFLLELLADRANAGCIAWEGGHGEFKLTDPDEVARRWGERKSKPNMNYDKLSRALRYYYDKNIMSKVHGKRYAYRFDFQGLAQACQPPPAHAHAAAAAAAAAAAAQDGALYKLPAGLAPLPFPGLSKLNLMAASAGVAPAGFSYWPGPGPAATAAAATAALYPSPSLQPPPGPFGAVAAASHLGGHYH
How it was run: as §1

ETV5 = ETV5 (Homo sapiens, UniProt P41161 1-510); details: protein: recombinant; tags: N-terminal GST; dsDNA, one strand shown
How it was run: as §1

HSF1 = HSF1 (Homo sapiens, UniProt Q00613 1-529); details: protein: recombinant; tags: N-terminal GST; chain copies: 3; dsDNA, one strand shown
How it was run: as §1

SPIC = molecular target: T7, SPIC (Homo sapiens, UniProt Q8N5J4 1-248); details: protein: recombinant; tags: N-terminal GST; dsDNA, one strand shown
T7 sequence: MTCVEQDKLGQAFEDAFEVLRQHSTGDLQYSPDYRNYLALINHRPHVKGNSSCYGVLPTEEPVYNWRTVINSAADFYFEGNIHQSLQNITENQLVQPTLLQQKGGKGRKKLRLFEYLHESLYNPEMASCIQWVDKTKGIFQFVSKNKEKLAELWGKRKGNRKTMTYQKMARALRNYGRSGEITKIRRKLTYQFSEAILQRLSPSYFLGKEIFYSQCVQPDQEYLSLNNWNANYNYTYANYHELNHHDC
How it was run: as §1

ELF4 = ELF4 (Homo sapiens, UniProt Q99607 1-663); details: protein: recombinant; tags: N-terminal GST; dsDNA, one strand shown
How it was run: as §1

ELK4 = molecular target: T8, ELK4 (Homo sapiens, UniProt P28324-2 1-405); details: protein: recombinant; tags: N-terminal GST; dsDNA, one strand shown
T8 sequence: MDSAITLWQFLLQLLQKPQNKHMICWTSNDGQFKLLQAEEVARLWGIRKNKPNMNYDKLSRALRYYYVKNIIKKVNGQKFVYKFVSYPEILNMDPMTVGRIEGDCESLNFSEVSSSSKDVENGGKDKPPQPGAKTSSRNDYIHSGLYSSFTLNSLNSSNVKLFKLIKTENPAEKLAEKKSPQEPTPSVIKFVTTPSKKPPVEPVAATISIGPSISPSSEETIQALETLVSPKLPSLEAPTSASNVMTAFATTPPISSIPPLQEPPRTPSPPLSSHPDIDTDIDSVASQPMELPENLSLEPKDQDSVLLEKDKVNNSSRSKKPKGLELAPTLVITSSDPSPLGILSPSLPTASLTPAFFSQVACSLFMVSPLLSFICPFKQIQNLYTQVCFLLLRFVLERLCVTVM
How it was run: as §1

ETV2 = molecular target: T9, ETV2 (Homo sapiens, UniProt O00321 1-342); details: protein: recombinant; tags: N-terminal GST; dsDNA, one strand shown
T9 sequence: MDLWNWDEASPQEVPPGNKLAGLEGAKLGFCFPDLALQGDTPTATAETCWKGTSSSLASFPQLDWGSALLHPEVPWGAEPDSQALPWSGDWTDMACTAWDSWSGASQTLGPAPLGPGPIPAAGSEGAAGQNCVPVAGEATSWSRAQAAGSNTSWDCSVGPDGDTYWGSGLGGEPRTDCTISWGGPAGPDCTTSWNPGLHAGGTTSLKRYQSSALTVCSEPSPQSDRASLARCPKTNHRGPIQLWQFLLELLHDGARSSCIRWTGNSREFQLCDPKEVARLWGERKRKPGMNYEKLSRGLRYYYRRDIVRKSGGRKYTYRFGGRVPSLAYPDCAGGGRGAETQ
How it was run: as §1

CRX = CRX (Homo sapiens, UniProt O43186 1-299); details: protein: recombinant; tags: N-terminal GST; dsDNA, one strand shown
How it was run: as §1

ETV1 = ETV1 (Homo sapiens, UniProt P50549 1-477); details: protein: recombinant; tags: N-terminal GST; dsDNA, one strand shown
How it was run: as §1

ELK3 = molecular target: T10, ELK3 (Homo sapiens, UniProt P41970 1-407); details: protein: recombinant; tags: N-terminal GST; dsDNA, one strand shown
T10 sequence: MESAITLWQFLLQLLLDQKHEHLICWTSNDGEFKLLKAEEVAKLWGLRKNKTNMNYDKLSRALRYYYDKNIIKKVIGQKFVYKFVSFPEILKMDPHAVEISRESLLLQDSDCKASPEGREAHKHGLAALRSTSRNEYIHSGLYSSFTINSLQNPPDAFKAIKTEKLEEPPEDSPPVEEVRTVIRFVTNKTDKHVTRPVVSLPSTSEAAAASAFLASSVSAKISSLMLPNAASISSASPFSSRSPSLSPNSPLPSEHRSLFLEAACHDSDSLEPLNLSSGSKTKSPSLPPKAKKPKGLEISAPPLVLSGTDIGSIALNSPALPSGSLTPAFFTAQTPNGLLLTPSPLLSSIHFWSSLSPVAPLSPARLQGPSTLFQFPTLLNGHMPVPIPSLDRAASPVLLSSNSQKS
How it was run: as §1

Chain of HSF1 (Q00613 whole entry): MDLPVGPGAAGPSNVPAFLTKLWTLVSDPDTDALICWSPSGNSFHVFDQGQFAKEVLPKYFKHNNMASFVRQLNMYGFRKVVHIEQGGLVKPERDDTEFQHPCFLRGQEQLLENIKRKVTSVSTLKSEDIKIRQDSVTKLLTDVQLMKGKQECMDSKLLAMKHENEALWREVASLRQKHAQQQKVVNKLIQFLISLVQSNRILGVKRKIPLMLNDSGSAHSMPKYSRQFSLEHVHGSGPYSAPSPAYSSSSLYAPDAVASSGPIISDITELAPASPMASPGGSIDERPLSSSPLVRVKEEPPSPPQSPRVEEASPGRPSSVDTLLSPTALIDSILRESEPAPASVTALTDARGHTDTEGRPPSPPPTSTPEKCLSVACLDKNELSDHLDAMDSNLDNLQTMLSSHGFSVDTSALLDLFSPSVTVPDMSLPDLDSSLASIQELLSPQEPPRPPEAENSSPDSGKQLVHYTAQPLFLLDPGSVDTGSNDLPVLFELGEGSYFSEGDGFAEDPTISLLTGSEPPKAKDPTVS
Chain of ETV1 (P50549 whole entry): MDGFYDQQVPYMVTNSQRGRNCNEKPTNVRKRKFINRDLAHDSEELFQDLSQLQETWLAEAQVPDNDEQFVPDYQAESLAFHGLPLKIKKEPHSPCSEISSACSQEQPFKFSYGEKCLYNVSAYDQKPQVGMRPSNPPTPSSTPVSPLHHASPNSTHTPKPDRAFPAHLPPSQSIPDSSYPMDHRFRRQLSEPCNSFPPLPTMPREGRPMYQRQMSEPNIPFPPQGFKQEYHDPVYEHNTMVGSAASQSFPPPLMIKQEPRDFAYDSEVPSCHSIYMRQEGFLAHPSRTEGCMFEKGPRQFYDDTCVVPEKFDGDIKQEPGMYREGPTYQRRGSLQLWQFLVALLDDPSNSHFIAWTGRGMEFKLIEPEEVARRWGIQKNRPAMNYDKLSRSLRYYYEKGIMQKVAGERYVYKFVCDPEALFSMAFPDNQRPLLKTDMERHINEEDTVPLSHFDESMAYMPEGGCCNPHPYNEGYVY
Chain of CRX (O43186 whole entry): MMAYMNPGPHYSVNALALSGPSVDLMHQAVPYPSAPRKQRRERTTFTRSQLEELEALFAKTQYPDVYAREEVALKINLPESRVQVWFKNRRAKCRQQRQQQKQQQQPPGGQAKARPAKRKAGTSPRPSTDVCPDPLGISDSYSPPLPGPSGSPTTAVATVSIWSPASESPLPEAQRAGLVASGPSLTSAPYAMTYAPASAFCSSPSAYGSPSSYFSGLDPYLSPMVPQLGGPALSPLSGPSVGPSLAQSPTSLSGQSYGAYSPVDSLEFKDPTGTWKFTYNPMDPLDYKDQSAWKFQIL
Chain of ELF4 (Q99607 whole entry): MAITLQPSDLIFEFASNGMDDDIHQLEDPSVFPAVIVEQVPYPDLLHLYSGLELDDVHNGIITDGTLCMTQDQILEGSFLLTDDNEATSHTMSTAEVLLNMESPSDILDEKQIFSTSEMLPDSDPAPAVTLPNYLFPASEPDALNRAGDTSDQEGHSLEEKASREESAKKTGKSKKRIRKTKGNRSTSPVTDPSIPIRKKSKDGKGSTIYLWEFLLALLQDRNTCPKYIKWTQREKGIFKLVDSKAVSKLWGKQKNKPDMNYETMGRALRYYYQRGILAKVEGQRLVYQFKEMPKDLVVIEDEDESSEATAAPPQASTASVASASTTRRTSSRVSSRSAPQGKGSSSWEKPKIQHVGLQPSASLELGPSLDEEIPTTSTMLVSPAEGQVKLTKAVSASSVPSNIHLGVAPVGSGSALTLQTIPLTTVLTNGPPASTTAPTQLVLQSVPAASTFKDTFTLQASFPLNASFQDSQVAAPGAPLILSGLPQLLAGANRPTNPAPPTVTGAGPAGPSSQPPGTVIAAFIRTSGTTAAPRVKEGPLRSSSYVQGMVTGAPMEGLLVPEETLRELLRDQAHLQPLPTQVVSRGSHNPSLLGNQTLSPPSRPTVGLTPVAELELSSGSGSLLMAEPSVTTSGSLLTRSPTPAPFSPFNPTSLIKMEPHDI
Chain of SPIB (Q01892 whole entry): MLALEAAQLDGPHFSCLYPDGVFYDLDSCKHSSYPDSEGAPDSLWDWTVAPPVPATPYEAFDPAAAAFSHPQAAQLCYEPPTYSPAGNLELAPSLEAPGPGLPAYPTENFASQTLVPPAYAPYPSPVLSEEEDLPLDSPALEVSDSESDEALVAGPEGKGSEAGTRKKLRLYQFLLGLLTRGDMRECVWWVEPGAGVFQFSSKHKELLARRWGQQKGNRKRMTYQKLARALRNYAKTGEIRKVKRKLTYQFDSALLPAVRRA
Chain of ELF1 (P32519 whole entry): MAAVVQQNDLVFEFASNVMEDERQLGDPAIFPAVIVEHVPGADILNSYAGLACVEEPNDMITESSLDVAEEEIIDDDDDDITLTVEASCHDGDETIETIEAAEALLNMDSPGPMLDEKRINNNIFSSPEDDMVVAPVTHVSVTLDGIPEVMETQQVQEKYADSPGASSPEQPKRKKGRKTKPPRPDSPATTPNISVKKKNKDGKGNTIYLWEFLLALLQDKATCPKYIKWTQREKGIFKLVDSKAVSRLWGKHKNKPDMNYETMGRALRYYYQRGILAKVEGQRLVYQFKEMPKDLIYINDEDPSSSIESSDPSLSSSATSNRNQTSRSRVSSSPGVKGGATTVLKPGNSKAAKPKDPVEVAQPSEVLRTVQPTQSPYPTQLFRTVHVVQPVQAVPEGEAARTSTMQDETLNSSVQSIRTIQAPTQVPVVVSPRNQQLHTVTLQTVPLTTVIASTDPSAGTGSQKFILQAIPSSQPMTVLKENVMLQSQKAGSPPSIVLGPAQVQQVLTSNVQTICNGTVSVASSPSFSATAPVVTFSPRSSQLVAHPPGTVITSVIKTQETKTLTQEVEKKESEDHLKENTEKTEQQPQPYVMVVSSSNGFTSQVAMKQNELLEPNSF
Chain of ETV5 (P41161 whole entry): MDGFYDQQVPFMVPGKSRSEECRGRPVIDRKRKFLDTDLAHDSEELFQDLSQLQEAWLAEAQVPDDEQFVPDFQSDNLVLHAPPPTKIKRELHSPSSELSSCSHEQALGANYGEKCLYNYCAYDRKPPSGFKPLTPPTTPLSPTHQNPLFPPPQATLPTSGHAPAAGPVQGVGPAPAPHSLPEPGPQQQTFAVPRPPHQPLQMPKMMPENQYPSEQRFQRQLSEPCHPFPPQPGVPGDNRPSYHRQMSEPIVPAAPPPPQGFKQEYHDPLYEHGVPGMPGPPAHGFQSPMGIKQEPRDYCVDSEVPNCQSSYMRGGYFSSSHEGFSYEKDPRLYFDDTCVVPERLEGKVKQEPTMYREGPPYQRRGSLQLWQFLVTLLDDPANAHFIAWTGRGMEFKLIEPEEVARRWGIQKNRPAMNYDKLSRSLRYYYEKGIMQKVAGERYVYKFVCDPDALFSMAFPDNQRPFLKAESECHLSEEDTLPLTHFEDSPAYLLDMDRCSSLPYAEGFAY

Sequence	binding signal (FLI1)	binding signal (ELK1)	binding signal (GABPA)	binding signal (ERG)	binding signal (ELF1)	binding signal (EHF)	binding signal (SPI1)	binding signal (SPIB)	binding signal (FEV)	binding signal (ETV5)	binding signal (HSF1)	binding signal (SPIC)	binding signal (ELF4)	binding signal (ELK4)	binding signal (ETV2)	binding signal (CRX)	binding signal (ETV1)	binding signal (ELK3)
GAAAAG	1.05 fold enrichment (6-mer frequency, TF over GST control)	1.01 fold enrichment (6-mer frequency, TF over GST control)	1.07 fold enrichment (6-mer frequency, TF over GST control)	1.06 fold enrichment (6-mer frequency, TF over GST control)	1.04 fold enrichment (6-mer frequency, TF over GST control)	1.11 fold enrichment (6-mer frequency, TF over GST control)	1.3 fold enrichment (6-mer frequency, TF over GST control)	1.14 fold enrichment (6-mer frequency, TF over GST control)	1.04 fold enrichment (6-mer frequency, TF over GST control)	1.02 fold enrichment (6-mer frequency, TF over GST control)	1.22 fold enrichment (6-mer frequency, TF over GST control)	1.1 fold enrichment (6-mer frequency, TF over GST control)	1.05 fold enrichment (6-mer frequency, TF over GST control)	1.01 fold enrichment (6-mer frequency, TF over GST control)	1.11 fold enrichment (6-mer frequency, TF over GST control)	1.01 fold enrichment (6-mer frequency, TF over GST control)	1.15 fold enrichment (6-mer frequency, TF over GST control)	
CAGAAT	1 fold enrichment (6-mer frequency, TF over GST control)	1.01 fold enrichment (6-mer frequency, TF over GST control)	1.02 fold enrichment (6-mer frequency, TF over GST control)		1.03 fold enrichment (6-mer frequency, TF over GST control)	1.05 fold enrichment (6-mer frequency, TF over GST control)		1.05 fold enrichment (6-mer frequency, TF over GST control)	1.05 fold enrichment (6-mer frequency, TF over GST control)	1.01 fold enrichment (6-mer frequency, TF over GST control)	2.05 fold enrichment (6-mer frequency, TF over GST control)	1.01 fold enrichment (6-mer frequency, TF over GST control)	1.13 fold enrichment (6-mer frequency, TF over GST control)	1.05 fold enrichment (6-mer frequency, TF over GST control)	1.13 fold enrichment (6-mer frequency, TF over GST control)	1.34 fold enrichment (6-mer frequency, TF over GST control)	1.04 fold enrichment (6-mer frequency, TF over GST control)	1.01 fold enrichment (6-mer frequency, TF over GST control)
